# Laboratory results published in PubChem BioAssay (EPA / NIEHS).
# Results filed as inconclusive are left out. Active and inactive are the calls of the source. How the source made its calls, unless noted: active means hit-call score of the fitted dose curve at least 0.9, where 1 is the maximum; inactive means score below 0.9.
# What was measured:
# [1] = ATG_M_06_TRANS: Attagene TRANS-FACTORIAL HepG2 Assay for M06 Transcription Factor (Internal Marker) (AID 2282983; active means hit-call score of the fitted dose curve at least 0.9, where 1 is the maximum); conditions: HepG2 Attagene TRANS M06 internal marker reporter
# Summary of the method: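 HepG2 cells transiently transfected with GAL4-UAS multiple reporter units, dosed 24 h. Reporter RNA reverse-transcribed, PCR-amplified, 6-FAM-labeled, HpaI-digested and quantified by capillary electrophoresis; this internal-marker signal fitted upward relative to DMSO.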
# [2] = target: Nuclear receptor subfamily 4 group A member 2 (Homo sapiens) (UniProt P43354); assay: ATG_NURR1_TRANS: Attagene TRANS-FACTORIAL HepG2 Assay for human Nuclear Receptor Related Protein 1 (NURR1) (AID 2282985; active means hit-call score of the fitted dose curve at least 0.9, where 1 is the maximum); conditions: HepG2 Attagene TRANS reporter, mRNA readout
# Sequence of Nuclear receptor subfamily 4 group A member 2 (Homo sapiens) (P43354 whole entry, looked up, the tested form may be a part): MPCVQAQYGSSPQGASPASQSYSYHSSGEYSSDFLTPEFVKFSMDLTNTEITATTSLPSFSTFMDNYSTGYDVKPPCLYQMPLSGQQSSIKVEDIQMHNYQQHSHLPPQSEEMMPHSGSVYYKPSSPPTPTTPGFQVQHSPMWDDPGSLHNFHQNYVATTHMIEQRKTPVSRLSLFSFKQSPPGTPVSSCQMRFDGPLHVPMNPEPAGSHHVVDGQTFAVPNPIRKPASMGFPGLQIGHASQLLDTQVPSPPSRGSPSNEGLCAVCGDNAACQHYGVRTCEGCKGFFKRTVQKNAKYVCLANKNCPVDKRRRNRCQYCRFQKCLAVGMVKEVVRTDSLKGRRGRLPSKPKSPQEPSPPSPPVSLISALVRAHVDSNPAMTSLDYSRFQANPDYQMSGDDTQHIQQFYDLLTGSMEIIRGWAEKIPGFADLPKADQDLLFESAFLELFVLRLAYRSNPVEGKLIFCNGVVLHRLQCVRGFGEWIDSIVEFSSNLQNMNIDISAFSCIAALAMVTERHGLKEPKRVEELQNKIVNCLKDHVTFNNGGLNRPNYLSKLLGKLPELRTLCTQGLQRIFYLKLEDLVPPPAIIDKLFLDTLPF
# Summary of the method: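 HepG2 cells transiently transfected with NURR1-Gal4 chimera and GAL4-UAS reporter units; after 24 hr compound exposure, reporter mRNA quantified by RT-PCR and capillary electrophoresis; gain of signal fitted against DMSO.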
# [3] = target: Transcriptional activator Myb (Homo sapiens) (UniProt P10242); assay: ATG_Myb_CIS: Attagene CIS-FACTORIAL HepG2 Assay for human Myeloblastosis (Myb) Proto-Oncogene Transcription Factor (AID 2282986); conditions: HepG2 Attagene CIS-FACTORIAL Myb reporter transcription; actives raise or lower the signal
# Sequence of Transcriptional activator Myb (Homo sapiens) (P10242 whole entry, looked up): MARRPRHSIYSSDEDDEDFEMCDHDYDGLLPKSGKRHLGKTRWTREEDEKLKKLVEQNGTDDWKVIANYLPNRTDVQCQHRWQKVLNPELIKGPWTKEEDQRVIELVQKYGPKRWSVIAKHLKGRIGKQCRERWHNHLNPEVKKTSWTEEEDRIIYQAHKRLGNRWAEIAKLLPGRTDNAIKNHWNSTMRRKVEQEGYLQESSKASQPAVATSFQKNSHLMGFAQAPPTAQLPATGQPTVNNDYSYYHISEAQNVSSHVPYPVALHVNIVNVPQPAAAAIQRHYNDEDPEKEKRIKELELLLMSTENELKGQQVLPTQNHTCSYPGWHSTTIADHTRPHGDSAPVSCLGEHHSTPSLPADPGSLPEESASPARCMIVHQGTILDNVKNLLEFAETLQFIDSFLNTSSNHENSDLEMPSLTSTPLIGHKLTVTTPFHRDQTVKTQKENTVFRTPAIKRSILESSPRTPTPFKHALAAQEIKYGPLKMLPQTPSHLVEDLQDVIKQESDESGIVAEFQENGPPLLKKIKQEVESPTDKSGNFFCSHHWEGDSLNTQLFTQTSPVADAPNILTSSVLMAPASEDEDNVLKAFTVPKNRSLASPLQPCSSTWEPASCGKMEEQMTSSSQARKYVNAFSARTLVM
# Summary of the method: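 Reporter transcript levels, quantified by fluorescent RT-PCR and capillary electrophoresis, serve as the read-out. Transfected HepG2 cells carrying cis-promoter reporter units are dosed for 24 hours, and curves are fitted bidirectionally against DMSO controls.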
# [4] = target: Nuclear respiratory factor 1 (Homo sapiens) (UniProt Q16656); assay: ATG_NRF1_CIS: Attagene CIS-FACTORIAL HepG2 Assay for human Nuclear Respiratory Factor 1 (NRF1) Orphan Gene (AID 2282987); conditions: HepG2 NRF1 cis-element reporter, Attagene multiplex; actives raise or lower the signal
# Sequence of Nuclear respiratory factor 1 (Homo sapiens) (Q16656 whole entry, looked up): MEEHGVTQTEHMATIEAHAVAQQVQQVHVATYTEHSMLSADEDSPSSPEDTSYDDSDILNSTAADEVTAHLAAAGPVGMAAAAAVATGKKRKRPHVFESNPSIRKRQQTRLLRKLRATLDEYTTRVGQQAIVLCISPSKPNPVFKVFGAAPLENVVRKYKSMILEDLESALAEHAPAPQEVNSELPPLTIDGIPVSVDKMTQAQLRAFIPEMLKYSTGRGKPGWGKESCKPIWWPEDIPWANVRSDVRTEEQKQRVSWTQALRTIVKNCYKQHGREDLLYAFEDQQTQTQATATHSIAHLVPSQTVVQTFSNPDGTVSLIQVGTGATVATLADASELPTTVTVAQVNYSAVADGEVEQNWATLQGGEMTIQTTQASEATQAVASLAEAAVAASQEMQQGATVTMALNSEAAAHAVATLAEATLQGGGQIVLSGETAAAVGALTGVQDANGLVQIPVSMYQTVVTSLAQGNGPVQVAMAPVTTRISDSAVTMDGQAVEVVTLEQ
# Summary of the method: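 Multiplexed cis-reporter assay, HepG2 cells, 24 h treatment. Total RNA → oligo(dT) RT → PCR with reporter-specific primers → 6-FAM primer extension → HpaI cut → CE. Bidirectional fit vs DMSO.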
# [5] = ATG_NFI_CIS: Attagene CIS-FACTORIAL HepG2 Assay for human Nuclear Factor I (NFI) (AID 2282989); conditions: HepG2 cis-regulatory reporter, NFI response element transcription; actives raise or lower the signal
# Summary of the method: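 Reporter transcription driven by endogenous transcription factors in HepG2 cells; 24 h treatment. Quantitation by labelled RT-PCR fragments on capillary electrophoresis, gain- or loss-of-signal relative to DMSO.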
# [6] = target: Myc proto-oncogene protein (Homo sapiens) (UniProt P01106); assay: ATG_Myc_CIS: Attagene CIS-FACTORIAL HepG2 Assay for human Myelocytomatosis (Myc) Proto-Oncogene Transcription Factor (AID 2282990); conditions: HepG2, Attagene cis-reporter transcription factor activity; actives raise or lower the signal
# Sequence of Myc proto-oncogene protein (Homo sapiens) (P01106 whole entry, looked up, the tested form may be a part): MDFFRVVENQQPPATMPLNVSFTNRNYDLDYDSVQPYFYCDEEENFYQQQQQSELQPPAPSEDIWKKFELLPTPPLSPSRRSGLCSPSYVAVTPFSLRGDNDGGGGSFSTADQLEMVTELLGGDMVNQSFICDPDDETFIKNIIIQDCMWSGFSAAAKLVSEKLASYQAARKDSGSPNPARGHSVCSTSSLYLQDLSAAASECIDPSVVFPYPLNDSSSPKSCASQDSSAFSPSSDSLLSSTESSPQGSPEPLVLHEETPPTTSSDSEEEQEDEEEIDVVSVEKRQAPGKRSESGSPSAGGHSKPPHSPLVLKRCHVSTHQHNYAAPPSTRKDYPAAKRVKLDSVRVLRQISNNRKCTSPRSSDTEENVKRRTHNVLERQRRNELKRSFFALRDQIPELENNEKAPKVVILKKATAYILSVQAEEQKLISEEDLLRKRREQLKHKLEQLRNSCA
# Summary of the method: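 Fluorescence intensity of reporter-specific cDNA fragments, separated by capillary electrophoresis, gives the signal. Transfected HepG2 cells carrying cis-promoter reporter constructs are incubated with compound for 24 h; DMSO serves as baseline.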
# [7] = ATG_NF_kB_CIS: Attagene CIS-FACTORIAL HepG2 Assay for human Nuclear Factor Kappa B (NF-kB) (AID 2282991); conditions: HepG2 Attagene cis-factorial NF-kB reporter mRNA; actives raise or lower the signal
# Summary of the method: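 Transient MRTU transfection of human HepG2 liver cells → 24 h chemical exposure → total RNA, oligo(dT) RT → PCR, 6-FAM primer extension, HpaI digest 2 h 37 C → CE fragment analysis. Bidirectional fitting, DMSO negative control.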
# [8] = ATG_NRF2_ARE_CIS: Attagene CIS-FACTORIAL HepG2 Assay for human Nuclear Factor Erythroid 2 Related Factor 2 (NFR2) response to Antioxidant Response Elements (ARE) (AID 2282992); conditions: HepG2 Attagene ARE/NRF2 reporter, transcription factor activity; actives raise or lower the signal;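 on AC50: reporter mRNA level measured by RT-PCR and capillary electrophoresis fluorescence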
# Summary of the method: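 Transient MRTU transfection of HepG2; 24 h compound exposure; TriZol RNA, RT with oligo(dT), PCR, 6-FAM primer extension, HpaI cut, CE. Bidirectional fit vs DMSO.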
# [9] = ATG_Oct_MLP_CIS: Attagene CIS-FACTORIAL HepG2 Assay for human Octamer-Binding Transcription Factor (Oct) (AID 2282993); conditions: HepG2 Attagene cis-factorial Oct reporter, mRNA; actives raise or lower the signal
# Summary of the method: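 Transfected HepG2 cells, 24 h treatment. Reporter mRNA quantified by RT-PCR–capillary electrophoresis; bidirectional fitting against DMSO.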
# [10] = target: Cellular tumor antigen p53 (Homo sapiens) (UniProt P04637); assay: ATG_p53_CIS: Attagene CIS-FACTORIAL HepG2 Assay for human p53 Transcription Factor (AID 2282994); conditions: HepG2 p53 cis-element reporter, Attagene mRNA; actives raise or lower the signal
# Sequence of Cellular tumor antigen p53 (Homo sapiens) (P04637 whole entry, looked up): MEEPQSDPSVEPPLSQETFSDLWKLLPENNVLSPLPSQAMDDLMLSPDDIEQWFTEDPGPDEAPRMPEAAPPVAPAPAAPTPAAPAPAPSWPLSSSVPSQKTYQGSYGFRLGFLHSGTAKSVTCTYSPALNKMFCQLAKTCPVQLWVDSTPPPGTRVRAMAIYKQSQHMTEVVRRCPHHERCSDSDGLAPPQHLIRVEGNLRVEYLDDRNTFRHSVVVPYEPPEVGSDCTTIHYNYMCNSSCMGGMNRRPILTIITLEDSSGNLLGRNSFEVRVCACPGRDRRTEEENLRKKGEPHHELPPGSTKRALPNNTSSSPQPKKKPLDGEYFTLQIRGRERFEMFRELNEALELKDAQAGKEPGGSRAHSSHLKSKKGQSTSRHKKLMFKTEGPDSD
# Summary of the method: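 HepG2, transient MRTU transfection (cis promoter elements, endogenous TFs); 24 h dosing; RNA isolation, RT-PCR, 6-FAM primer extension, HpaI digest, CE fluorescence; bidirectional fit vs DMSO.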
# [11] = target: human Peroxisome Proliferator-activated Receptor alpha (PPARa), PPARA (gene 5465) (UniProt Q07869); assay: ATG_PPARa_TRANS: Attagene TRANS-FACTORIAL HepG2 Assay for human Peroxisome Proliferator-activated Receptor alpha (PPARa) (AID 2283001; active means hit-call score of the fitted dose curve at least 0.9, where 1 is the maximum)
# Sequence of human Peroxisome Proliferator-activated Receptor alpha (PPARa), PPARA (gene 5465) (Q07869 whole entry, looked up, the tested form may be a part): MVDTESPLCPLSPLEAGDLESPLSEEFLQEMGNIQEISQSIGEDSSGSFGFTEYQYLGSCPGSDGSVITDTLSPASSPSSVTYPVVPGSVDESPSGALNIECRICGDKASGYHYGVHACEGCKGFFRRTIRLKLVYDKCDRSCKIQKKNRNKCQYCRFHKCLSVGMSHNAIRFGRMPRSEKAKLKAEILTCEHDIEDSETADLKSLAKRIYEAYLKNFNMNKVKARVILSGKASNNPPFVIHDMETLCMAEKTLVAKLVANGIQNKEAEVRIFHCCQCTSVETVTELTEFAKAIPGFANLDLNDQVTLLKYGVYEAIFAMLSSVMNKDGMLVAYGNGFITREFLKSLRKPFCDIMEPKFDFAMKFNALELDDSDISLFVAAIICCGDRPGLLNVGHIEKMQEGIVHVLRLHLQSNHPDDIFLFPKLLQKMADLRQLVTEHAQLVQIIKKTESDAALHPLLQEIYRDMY
# Summary of the method: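 HepG2 cells transiently transfected with multiplexed GAL4-UAS reporters driven by exogenous chimeric NR-Gal4 proteins; reporter mRNA measured after 24 h dosing. Read-out by RT-PCR, 6-FAM labelling, HpaI digestion and capillary electrophoresis; gain of signal versus DMSO.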
# [12] = ATG_M_32_TRANS: Attagene TRANS-FACTORIAL HepG2 Assay for M32 Transcription Factor (Internal Marker) (AID 2282984; active means hit-call score of the fitted dose curve at least 0.9, where 1 is the maximum); conditions: HepG2 Attagene TRANS M32 internal marker reporter
# Summary of the method: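 HepG2 cells transiently transfected with GAL4-UAS reporter units, dosed for 24 hours. Reporter mRNA quantified by RT-PCR, 6-FAM labelling, HpaI digestion and capillary electrophoresis; internal-marker signal fitted upward relative to DMSO.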
# [13] = BSK_3C_TissueFactor: BioMAP Diversity Plus: 3C Assay for Tissue Factor Biomarker Activity (AID 2282997); conditions: BioMAP 3C HUVEC, tissue factor biomarker readout; actives raise or lower the signal
# Summary of the method: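 HUVEC were treated 24 h, then surface tissue factor measured by ELISA and fitted bidirectionally against DMSO. Parallel SRB total-protein staining assessed overt cytotoxicity at the same time point.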
# [14] = BSK_3C_uPAR: BioMAP Diversity Plus: 3C Assay for Urokinase-type plasminogen activator receptor (uPAR) Biomarker Activity (AID 2282998); conditions: BioMAP 3C HUVEC, uPAR biomarker ELISA; actives raise or lower the signal
# Summary of the method: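 Readout: ELISA for surface uPAR. System: human umbilical vein endothelial primary cells, 24 h after chemical exposure. Analysis: bidirectional fit, DMSO baseline.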
# [15] = BSK_3C_VCAM1: BioMAP Diversity Plus: 3C Assay for Vascular cell adhesion molecule 1 (VCAM1) Biomarker Activity (AID 2282999); conditions: BioMAP 3C HUVEC, VCAM1 ELISA, cytokine-stimulated; actives raise or lower the signal
# Summary of the method: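 Human umbilical vein endothelial cells (3C system), biomarker read by ELISA 24 h after dosing; bidirectional fit against DMSO baseline. Cytotoxicity tracked by SRB total-protein staining in parallel cultures at biomarker time.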
# [16] = BSK_4H_Eotaxin3: BioMAP Diversity Plus: 4H Assay for Eotaxin 3 Biomarker Activity (AID 2283000); conditions: primary human endothelial cells (HUVEC); actives raise or lower the signal;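 further: CCL26 protein level quantified by ELISA in parallel with SRB cytotoxicity check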
# Summary of the method: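 Eotaxin-3 (CCL26) levels were measured by ELISA in HUVEC primary cultures 24 h post-dosing. Gain or loss of signal was fitted in both directions, with DMSO serving as baseline and negative control.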
smiles,measurement,setting,value
CCC1CO1 (stereo not drawn),outcome,[1],inactive
same,outcome,[2],inactive
same,outcome,[3],inactive
same,outcome,[4],inactive
same,outcome,[5],inactive
same,outcome,[6],inactive
same,outcome,[7],inactive
same,outcome,[8],inactive
same,outcome,[9],inactive
same,outcome,[10],inactive
same,outcome,[11],inactive
CCCCCCCC(OC)OC,outcome,[1],inactive
same,outcome,[2],inactive
same,outcome,[3],inactive
same,outcome,[4],inactive
same,outcome,[5],inactive
same,outcome,[6],inactive
same,outcome,[7],inactive
same,outcome,[8],inactive
same,outcome,[9],inactive
same,outcome,[10],inactive
O=C1OC(=O)c2cc(-c3ccc4c(c3)C(=O)OC4=O)ccc21,outcome,[12],inactive
same,outcome,[2],inactive
same,outcome,[3],inactive
same,outcome,[4],inactive
same,outcome,[5],inactive
same,outcome,[6],inactive
same,outcome,[7],inactive
same,outcome,[8],inactive
same,outcome,[9],inactive
same,outcome,[10],inactive
Nc1cc(Cl)c(-c2cc(Cl)c(N)cc2Cl)cc1Cl,outcome,[12],inactive
same,outcome,[2],inactive
same,outcome,[3],inactive
same,outcome,[4],inactive
same,AC50,[5],17.3 µM (active)
same,AC50,[6],7.12 µM (active)
same,outcome,[7],inactive
same,AC50,[8],12.5 µM (active)
same,AC50,[9],11.1 µM (active)
same,outcome,[10],inactive
CCCCCCCCCC=CCC1CC(=O)OC1=O (stereo not drawn),outcome,[3],inactive
same,outcome,[4],inactive
same,outcome,[5],inactive
same,outcome,[6],inactive
same,AC50,[7],54.9 µM (active)
same,outcome,[8],inactive
same,outcome,[9],inactive
same,outcome,[10],inactive
same,outcome,[11],inactive
COc1cc([N+](=O)[O-])ccc1N,outcome,[3],inactive
same,outcome,[4],inactive
same,outcome,[5],inactive
same,outcome,[6],inactive
same,outcome,[7],inactive
same,outcome,[8],inactive
same,outcome,[9],inactive
same,outcome,[10],inactive
same,outcome,[11],inactive
CC(=O)Nc1ccc(O)cc1,outcome,[1],inactive
same,outcome,[12],inactive
same,outcome,[3],inactive
same,outcome,[6],inactive
same,outcome,[9],inactive
same,outcome,[13],inactive
same,outcome,[14],inactive
same,outcome,[15],inactive
CCC(C)c1ccccc1O (stereo not drawn),outcome,[1],inactive
same,outcome,[2],inactive
same,outcome,[3],inactive
same,outcome,[4],inactive
same,outcome,[5],inactive
same,outcome,[6],inactive
same,outcome,[7],inactive
same,outcome,[9],inactive
same,outcome,[13],inactive
same,outcome,[14],inactive
same,outcome,[15],inactive
same,outcome,[11],inactive
CCCCCCCCCCCCOS(=O)(=O)O,outcome,[13],inactive
same,outcome,[14],inactive
same,outcome,[15],inactive
same,outcome,[16],inactive
CC(C)(C)c1ccc(CCC=O)cc1,outcome,[12],inactive
same,outcome,[2],inactive
same,outcome,[3],inactive
same,outcome,[4],inactive
same,outcome,[5],inactive
same,outcome,[7],inactive
same,outcome,[9],inactive
same,AC50,[10],182 µM (active)
CC(C)CCOCCC(C)C,outcome,[2],inactive
same,outcome,[3],inactive
same,outcome,[4],inactive
same,outcome,[5],inactive
same,outcome,[6],inactive
same,outcome,[7],inactive
same,outcome,[8],inactive
same,outcome,[9],inactive
same,outcome,[10],inactive
c1cc[nH]c1,outcome,[1],inactive
same,outcome,[3],inactive
same,outcome,[4],inactive
same,outcome,[5],inactive
same,outcome,[6],inactive
same,outcome,[7],inactive
same,outcome,[8],inactive
same,outcome,[9],inactive
same,outcome,[10],inactive
same,outcome,[11],inactive
CCc1cccc(CC)c1N(COC)C(=O)CS(=O)(=O)O,outcome,[12],inactive
same,outcome,[3],inactive
same,outcome,[4],inactive
same,outcome,[5],inactive
same,outcome,[6],inactive
same,outcome,[7],inactive
same,outcome,[8],inactive
same,outcome,[9],inactive
same,outcome,[10],inactive
same,outcome,[11],inactive
CCCCN(C)C,outcome,[2],inactive
same,outcome,[3],inactive
same,outcome,[4],inactive
same,outcome,[5],inactive
same,outcome,[6],inactive
same,outcome,[7],inactive
same,outcome,[8],inactive
same,outcome,[9],inactive
same,outcome,[10],inactive
same,outcome,[11],inactive
FC(F)(F)C1(F)C(F)(F)C(F)(F)C(F)(F)C1(F)F,outcome,[12],inactive
same,outcome,[3],inactive
same,outcome,[4],inactive
same,outcome,[5],inactive
same,outcome,[6],inactive
same,outcome,[7],inactive
same,outcome,[8],inactive
same,outcome,[9],inactive
same,outcome,[10],inactive
same,outcome,[11],inactive
O=S(=O)(O)c1ccc2cc(O)ccc2c1,outcome,[12],inactive
same,outcome,[3],inactive
same,outcome,[4],inactive
same,outcome,[5],inactive
same,outcome,[7],inactive
same,outcome,[8],inactive
same,outcome,[9],inactive
same,outcome,[10],inactive
same,outcome,[11],inactive
CCCCC=O,outcome,[3],inactive
same,outcome,[4],inactive
same,outcome,[5],inactive
same,outcome,[7],inactive
same,outcome,[8],inactive
same,outcome,[9],inactive
same,outcome,[13],inactive
same,outcome,[14],inactive
same,outcome,[15],inactive
same,outcome,[11],inactive
CN(Cc1cnc2nc(N)nc(N)c2n1)c1ccc(C(=O)N[C@@H](CCC(=O)O)C(=O)O)cc1,outcome,[3],inactive
same,outcome,[4],inactive
same,outcome,[5],inactive
same,outcome,[6],inactive
same,outcome,[8],inactive
same,outcome,[9],inactive
same,outcome,[13],inactive
same,outcome,[14],inactive
same,outcome,[15],inactive
same,outcome,[16],inactive
Cc1cccc2c1ccc1ccccc12,outcome,[12],inactive
same,outcome,[2],inactive
same,outcome,[3],inactive
same,outcome,[4],inactive
same,outcome,[5],inactive
same,outcome,[6],inactive
same,outcome,[7],inactive
same,outcome,[8],inactive
same,outcome,[9],inactive
same,outcome,[10],inactive
same,AC50,[13],0.0495 µM (active)
same,outcome,[14],inactive
same,outcome,[15],inactive
same,outcome,[11],inactive
